Sampled rows, rich in hits. Any-hit rate of the full collection: about 4.7%.
FH mod = Identification of activators of human fumarate hydratase by quantitative high-throughput screening. Potency, µM (titrated, usually from 79.9 µM), usual class: inhibitors. 0.22% of 54,000 active. AID 1347055, 2019. FH coupled MDH/diaphorase resazurin fluorescence, 15 min. Fumarate hydratase, mitochondrial (Homo sapiens), P07954; also: the screen sought activators but most active calls are inhibition curves; nearly all actives have a fitted effect of over 45% in size
Target sequence (P07954 whole entry, looked up): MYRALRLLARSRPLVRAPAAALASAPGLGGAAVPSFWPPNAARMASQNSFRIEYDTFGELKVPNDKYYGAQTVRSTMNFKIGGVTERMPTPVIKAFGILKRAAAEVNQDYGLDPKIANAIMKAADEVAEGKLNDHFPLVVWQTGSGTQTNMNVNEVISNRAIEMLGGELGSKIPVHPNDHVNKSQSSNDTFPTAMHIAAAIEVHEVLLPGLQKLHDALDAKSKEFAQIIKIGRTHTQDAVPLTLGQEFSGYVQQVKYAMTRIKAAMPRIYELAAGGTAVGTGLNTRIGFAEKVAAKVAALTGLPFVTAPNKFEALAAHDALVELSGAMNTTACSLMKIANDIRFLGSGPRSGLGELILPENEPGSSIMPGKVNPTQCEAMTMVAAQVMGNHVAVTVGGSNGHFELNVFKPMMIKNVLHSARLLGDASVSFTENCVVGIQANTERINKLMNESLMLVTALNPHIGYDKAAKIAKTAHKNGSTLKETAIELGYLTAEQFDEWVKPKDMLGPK
NTMT1 inh = Primary qHTS for Inhibitors of N-terminal methyltransferase 1 (NTMT1): MTaseGlo Assay | N-terminal Xaa-Pro-Lys N-methyltransferase 1 (Homo sapiens), Q9BV86 | NTMT1 MTase-Glo SAH luminescence, purified enzyme | Potency, µM (titrated, usually from 114 µM), hits mostly inhibitors | 2.5% of 59,000 active; also: nearly all actives have a fitted effect of over 65% in size
HTT prom inh = Primary qHTS for Identification of Small Molecule Inhibitors of Huntingtin Promoter Activity; HEK293 HTT promoter firefly luciferase reporter, 24 h; Potency, µM (top dose mostly 57.5 µM), most hits filed as inhibitors; 0.93% of 48,000 active; AID 1508623, 2021; also: nearly all actives have a fitted effect of over 50% in size
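Luminescence was read after Dual-Glo reagent and a 10 min room-temperature incubation. Values were normalized to vehicle (0% activity) and zero RLU (-100% activity). Reporter HEK293 cells had been exposed to compounds (up to 57.5 uM final) for 24 h.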
GALC G270D up = A Novel Cell-Based Assay to Identify Small Molecules for B -Galactocerebrosidase; 145M-Twi-hGALC-G270D cells (Twitcher mouse brain line with human GALC G270D), HMU-beta-Gal fluorescence, 48 h; Potency, µM (series often up to 57.5 µM), usual class: activators; 0.1% of 45,000 active; also: nearly all actives have a fitted effect of over 65% in size
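Mutant human GALC (G270D), stably expressed in a Twitcher mouse brain cell line lacking endogenous GALC, is measured in live-treated cells via 6-hexadecanoylamino-4-methylumbelliferyl-β-galactoside hydrolysis (0.1 mM final, pH 5.2) with fluorescent detection.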
HTT-AS act = Primary qHTS for Identification of Small Molecule Activators of Huntingtin-Antisense Promoter Activity. HEK293 HTT-AS promoter firefly luciferase reporter, 24 h; response scale: percent change from vehicle, -100% = no light. Potency, µM (doses to about 57.5 µM), most hits filed as activators. 0.24% of 48,000 active; also: nearly all actives have a fitted effect of over 55% in size
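Quantitative HTS used concentration series of up to 57.5 uM final on HEK293 luciferase reporter cells, 24 h at 37 degrees C. Readout was Dual-Glo firefly luminescence.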
DRV1 agonist = qHTS for Agonists of Human Resolvin D1 Receptor DRV1. Probable G-protein coupled receptor 32 (Homo sapiens), O75388. CHO-K1 GPR32 beta-arrestin PathHunter luminescence, 90 min; zero percent set by DMSO-only wells. AID 1346428, 2018. activation, % at 76.9 µM. 2.5% of 48,000 active;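 active = activation of at least 60% and not above a set upper limit, about 1 call in 100 departs from these limits; inconclusive = activation of 40% to 60%, or above that upper limit; inactive = activation under 40%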
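Agonism was scored as beta-arrestin recruitment to ProLink-fused GPR32 in stably transfected CHO-K1 cells, giving a chemiluminescent beta-Gal signal; compounds were incubated 90 min at 37 °C.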
Each line names hits and unclear results; the compound was inactive in the other large screens; ! = repeats disagree. Unless noted, calls follow the shape of the dose curve; as a rule, active = well fitted curve in the direction sought with a large enough effect; inconclusive = small, poorly fitted or top-dose-only effect, or another doubt; inactive = no such curve, though single readings can be large; an effect the other way counts as inactive or inconclusive.

CCc1c(C)sc2c1CCN(Cc1ccccc1F)C2c1ccccc1 (stereo not given)	NTMT1 inh inconclusive, HTT prom inh inconclusive
COc1cc(-c2nc3ccc(Cl)cn3c2Nc2ccc3c(c2)OCCO3)ccc1O	FH mod inconclusive, NTMT1 inh inconclusive
O=C1Nc2ccccc2/C1=C\c1ccc(O)cc1	none (no result: FH mod, HTT prom inh, GALC G270D up, HTT-AS act, DRV1 agonist)
CC[C@]1(O)CC2CN(CCc3c([nH]c4ccccc34)[C@@](C(=O)OC)(c3cc4c(cc3OC)N(C)[C@H]3[C@@](O)(C(=O)OC)[C@H](OC(C)=O)[C@]5(CC)C=CCN6CC[C@]43[C@@H]65)C2)C1 (stereo not given in full)	NTMT1 inh 45µM! (no result: HTT prom inh, GALC G270D up, HTT-AS act, DRV1 agonist)
COc1ccc2c(CNCCc3ccco3)c(C(=O)O)n(Cc3ccc(C)cc3)c2c1	DRV1 agonist 89
CCOc1ccc(OCC)c(NC(=O)C(NS(=O)(=O)c2ccc(Br)s2)c2ccccc2)c1 (stereo not given)	DRV1 agonist 85
CCC1=C[C@@H]2CN(C1)Cc1c([nH]c3ccccc13)[C@@](C(=O)OC)(c1cc3c(cc1OC)N(C)[C@@H]1[C@@](O)(C(=O)OC)[C@H](OC(C)=O)[C@]4(CC)C=CCN5CC[C@]31[C@@H]54)C2	NTMT1 inh 17µM, HTT prom inh inconclusive (no result: GALC G270D up, DRV1 agonist)
O=C(c1cc(Cc2n[nH]c(=O)c3ccccc23)ccc1F)N1CCCNCC1	none (no result: HTT prom inh, GALC G270D up, HTT-AS act, DRV1 agonist)
Cc1cccc(NS(=O)(=O)c2ccc3[nH]c4c(c3c2)CCCCCC4)c1	FH mod inconclusive, HTT prom inh inconclusive
COc1ccc(/C=C/C(=O)Nc2ccc(Cl)c(Cl)c2)cc1	DRV1 agonist 68
Cc1nc2cc(-c3ccccc3)nn2c(C)c1CCC(=O)N1CCN(c2ccccc2)CC1	HTT prom inh 2.5µM
O=C(CSc1nnc(-c2ccccc2F)o1)Nc1ccccc1Cl	NTMT1 inh inconclusive, HTT-AS act 2.2µM
COc1ccc(-c2n[nH]c3c2C(c2ccc(Cl)cc2Cl)NC3=O)cc1 (stereo not given)	HTT prom inh inconclusive, DRV1 agonist 87
COc1ccc(OC)c(NC(=O)Cn2ccn(-c3ccc(F)cc3)c(=O)c2=O)c1	NTMT1 inh 89µM
O=C(NCCN1CCC(n2c(=O)[nH]c3ccccc32)CC1)c1ccc2ccccc2c1	none (no result: HTT prom inh, GALC G270D up, HTT-AS act, DRV1 agonist)
Cc1ccc2nc(-c3c[nH]c4ccccc34)c(Nc3ccccc3C)n2c1	none
Cn1c(=O)c2sccc2n2c(CCCC(=O)Nc3ccc(Oc4ccc(Cl)cc4)cc3)nnc12	FH mod inconclusive, HTT prom inh 40µM
FC(F)(F)c1ccccc1-c1nc(NCc2ccc(-c3ccc4c(c3)OCCO4)cc2)c2ccccc2n1	none (no result: FH mod, HTT prom inh, GALC G270D up, HTT-AS act, DRV1 agonist)
Cc1nc2cc(-c3ccc(Cl)cc3)nn2c(C)c1CCC(=O)N1CCN(c2ccccc2)CC1	HTT prom inh 1µM, GALC G270D up inconclusive
CCOC(=O)c1cccc(NS(=O)(=O)c2ccc3[nH]c4c(c3c2)CCCC4)c1	FH mod inconclusive, NTMT1 inh inconclusive, DRV1 agonist 82
COc1cccc2sc(N3CCN(C(=O)CCS(=O)(=O)c4ccc(F)cc4)CC3)nc12	HTT prom inh 22µM, DRV1 agonist inconclusive
COc1ccc(S(=O)(=O)N(CC(=O)Nc2cc(C)ccc2OC)Cc2ccccc2)cc1	FH mod inconclusive, NTMT1 inh 2.5µM
CC(=O)c1cccc(NS(=O)(=O)c2ccc3[nH]c4c(c3c2)CCCCCC4)c1	FH mod inconclusive, HTT prom inh inconclusive, DRV1 agonist 100

Screening results (PubChem BioAssay)
